In PubChem BioAssay (NCI):
Values joined by “and” are separate entries in the source; they are usually repeats but may differ in a detail not shown here. Identical values can stand only once. This is part of a sample that, as a whole, favours compounds with a hit. Of some 83,000 tested, about 20% had one in any assay.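 A percent growth of 40 corresponds to 60% growth inhibition; 0 means no net growth; -100 means all cells died. Active threshold: below 10.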 Active and inactive are the calls of the source.

What was measured:
Experiment in all cases: NCI-60 one-dose screen, 48 h (100 = growth as untreated, 0 = no growth, -100 = all killed)
[1] = tested on: HL-60(TB) leukemia; conditions: 10 µM unless noted
[2] = tested on: HT29 colon; conditions: 10 µM unless noted
[3] = tested on: SNB-75 CNS; conditions: 10 µM unless noted
[4] = tested on: SNB-19 CNS; conditions: 10 µM unless noted
[5] = tested on: U251 CNS; conditions: 10 µM unless noted
[6] = tested on: PC-3 prostate; conditions: 10 µM unless noted
[7] = tested on: SK-MEL-5 melanoma; conditions: 10 µM unless noted
[8] = tested on: LOX IMVI melanoma; conditions: 10 µM unless noted
[9] = tested on: SK-MEL-2 melanoma; conditions: 10 µM unless noted
[10] = tested on: EKVX NSCLC; conditions: 10 µM unless noted
[11] = tested on: SN12C renal; conditions: 10 µM unless noted
[12] = tested on: UO-31 renal; conditions: 10 µM unless noted
[13] = tested on: ACHN renal; conditions: 10 µM unless noted
[14] = tested on: CAKI-1 renal; conditions: 10 µM unless noted
[15] = tested on: A498 renal; conditions: 10 µM unless noted
[16] = tested on: CCRF-CEM leukemia; conditions: 10 µM unless noted
[17] = tested on: MOLT-4 leukemia; conditions: 10 µM unless noted
[18] = tested on: SR leukemia; conditions: 10 µM unless noted
[19] = tested on: RPMI-8226 leukemia; conditions: 10 µM unless noted
[20] = tested on: OVCAR-8 ovarian; conditions: 10 µM

Measured: growth

Oc1ccc(Cl)cc1Sc1cc(Cl)ccc1O
inactive: [1] 81.8%

O=C(O)c1ccccc1.[Ag]
inactive: [1] 113%

COc1ccccc1/C=C(/C)[N+](=O)[O-]
0.614% (active) and 118% (inactive): [19]
inactive: [2] 54.7% and 88.8% | [3] 68.3% and 85% | [4] 73.9% and 107% | [5] 83% and 98.7% | [6] 90.3% and 84.7% | [7] 80.3% and 102% | [8] 22.2% and 92.2% | [9] 94.8% and 85.9% | [10] 90.8% and 98.4% | [11] 32.9% and 99.3% | [12] 78.7% and 83.1% | [13] 71.1% and 107% | [14] 85.8% and 95.1% | [15] 99.1% and 118% | [1] 30.7% and 92.7% | [17] 13.9% and 102% | [18] 10% and 92.3% | [20] 85.6% and 103%
8.42% (active) and 99.5% (inactive): [16]

C[C@H]1CCC/C=C/[C@@H]2C[C@H](O)C[C@H]2[C@H](O)/C=C/C(=O)O1
inactive: [4] 38.3% | [5] 20.6% | [10] 11.1% | [11] 19.8%
active: [2] -53.5% | [3] -19.7% | [6] -14.6% | [7] -96.7% | [8] -69.4% | [9] -21.5% | [12] -22.9% | [13] 1.27% | [14] -2.67% | [15] -37.1% | [1] -22.5% | [16] 7.53% | [17] -7.93% | [18] -6.07% | [19] -17.9%

COc1ccc(OC)c(/C=C/[N+](=O)[O-])c1
inactive: [3] 33.7% | [4] 41.8% | [10] 67.7% | [11] 15.9% | [15] 18.5% | [20] 11.8%
active: [2] -29.5% | [5] -27.2% | [6] -29.4% | [7] -16.2% | [8] -48.5% | [9] 1.51% | [12] -81.9% | [13] -67.9% | [14] -3.49% | [1] 1.04% | [16] 8.78% | [17] -4.18% | [18] -13% | [19] -28.9%

CC[C@](O)(C(=O)O)c1cc2n(c(=O)c1CO)Cc1cc3ccccc3nc1-2
active: [2] -31.3% | [3] -33.5% | [4] 1.96% | [5] 1.58% | [6] -8.14% | [7] -94.2% | [8] -40.9% | [9] -20.9% | [12] -61% | [13] -57.1% | [14] -28.8% | [15] -76.5% | [1] -44.6% | [16] -24.5% | [17] -38.3% | [18] -20.3% | [19] -36%
inactive: [10] 10.2% | [11] 17%

NCCc1ccc(OCc2ccccc2)c(OCc2ccccc2)c1
inactive: [2] 55% | [3] 63.9% | [4] 94.5% | [5] 44.3% | [6] 74.1% | [7] 89.3% | [8] 63.2% | [9] 87.4% | [11] 86.6% | [12] 51.2% | [13] 71.1% | [14] 81.6% | [15] 79% | [1] 51.4% | [17] 78.1% | [19] 69.7% | [20] 79.3%
active: [18] -27.5%

O=C1c2ccccc2C(=O)C(Cl)C1Cl (stereo not drawn)
inactive: [2] 96.8% | [3] 54% | [4] 69.5% | [5] 83% | [6] 71.8% | [7] 86.3% | [9] 111% | [11] 71.4% | [14] 64.5% | [15] 133% | [18] 35.6% | [19] 31.1% | [20] 91.9%
active: [10] -79.6% | [12] -98.5% | [13] -100% | [1] -24.2% | [16] -20.8% | [17] -8.44%

C[C@]12CC[C@H](O)CC1=CC[C@@H]1[C@@H]2CC[C@]2(C)C(=O)CC[C@@H]12
active: [18] -4.91%
inactive: [2] 81.5% | [3] 71.6% | [4] 95% | [5] 101% | [6] 79.2% | [7] 92.9% | [8] 102% | [9] 95.3% | [10] 85.7% | [11] 106% | [12] 80.6% | [13] 108% | [14] 87.3% | [15] 92% | [1] 85% | [16] 76.3% | [17] 89% | [19] 80.4%

Cc1cc(N=Nc2ccccc2C)ccc1N
inactive: [2] 103% | [3] 42.5% | [4] 69.7% | [5] 74.9% | [7] 79.3% | [8] 71.5% | [9] 127% | [10] 71.9% | [11] 28.9% | [12] 19.3% | [13] 85.3% | [14] 54.7% | [17] 29.3% | [19] 17.5% | [20] 82.1%
active: [1] 8.96% | [16] 4.33%

COC1CC(CC2CCC(C)C(C(C)C(=O)O)O2)OC2(OC(C)(C3CCC(C)(C4OC(C5OC(O)(CO)C(C)CC5C)CC4C)O3)CC2C)C1C (stereo not drawn)
active: [2] -0.662% | [3] -60.6% | [4] -2.87% | [5] 3.01% | [6] 5.39% | [7] -96.3% | [9] -61.3% | [14] 8.78% | [15] -68.8% | [1] -56% | [16] -27.1% | [17] -36.2% | [18] -28.8% | [19] -45%
inactive: [8] 11.3% | [10] 19.1% | [11] 17.1% | [12] 13.3% | [13] 16.2%

CO[C@H](/C(C)=C/C=C/C(C)=C/c1coc(C)n1)[C@H](C)[C@H]1C[C@@H](O)[C@@]2(C)O[C@H]2/C=C/[C@@H](C)[C@@H]2C[C@@H](CC(=O)O2)C[C@H]2O[C@@H]2C(=O)O1
inactive: [4] 21.2% | [8] 13.1% | [9] 51.4% | [10] 39.6% | [11] 48.7% | [12] 20.7% | [14] 15% | [15] 26.1%
active: [2] -23.2% | [3] -46.7% | [5] 3.46% | [6] -14.4% | [7] -18.7% | [13] -10.3% | [1] -36.9% | [16] -3.89% | [17] 9.7% | [18] -4.11% | [19] -14.5%

CC1=C(CO)C2=C(C)C3(CC3)[C@@](C)(O)C(=O)C2=C1
inactive: [4] 11.3% | [8] 22.8% | [11] 20.5% | [16] 28.6% | [17] 16% | [18] 21.4% | [19] 80.2%
active: [2] -17.8% | [3] -83.8% | [5] 2.57% | [6] -18.8% | [7] -84.1% | [9] -46.8% | [10] 0.643% | [12] -40.5% | [13] -16.4% | [14] -17% | [15] -66.5% | [1] -32.9%

CN1CCN(c2ccc([N+](=O)[O-])c3no[n+]([O-])c23)CC1
active: [2] -51.8% | [3] -78.2% | [4] -30.5% | [5] -95.6% | [6] -65.9% | [7] -46.6% | [8] -46.2% | [9] -80.5% | [10] -34.4% | [11] -63.9% | [12] -48.4% | [13] -84% | [14] -75.2% | [15] -34.8% | [1] -42.4% | [16] -30.6% | [17] -46% | [19] -36.6% | [20] -92.7%

CCCCCCCCCCCC1CCCC(C)N1 (stereo not drawn)
inactive: [2] 14.9% | [3] 82% | [4] 93.2% | [5] 59.6% | [6] 44.4% | [7] 97% | [8] 52.3% | [10] 91.2% | [11] 75.3% | [12] 29% | [13] 77.8% | [14] 86.6% | [15] 95.8% | [16] 16.5% | [17] 14.1% | [20] 67.3%
active: [9] -7.27% | [1] -45.8% | [18] -28% | [19] -34.7%

c1ccc2c(c1)[nH]c1c2cc[n+]2cc3c(cc12)CCCC3
inactive: [1] 13.5%

CC[C@@]1(O)C(=O)OCc2c1cc1n(c2=O)Cc2cc3ccccc3nc2-1
active: [2] -31.8% | [3] -41.8% | [4] -0.517% | [5] -31.6% | [6] -22.3% | [7] -83.9% | [8] -62.4% | [9] -20.7% | [12] -59.6% | [13] -72.6% | [14] -37.9% | [15] -77.4% | [16] -28.1% | [17] -17.4% | [18] -3.04% | [19] -39.7%
inactive: [10] 13.5% | [11] 13.5%

Oc1cccc2cccnc12
inactive: [2] 51.8% and 106% | [3] 101% and 106% and 89.6% | [4] 95.1% and 108% and 102% | [5] 72.3% and 99.1% and 106% | [6] 86.9% and 97.3% and 92.3% | [7] 97.2% and 99.9% and 110% | [8] 71.9% and 99.1% and 107% | [9] 99% and 102% and 101% | [10] 93% and 110% and 103% | [11] 89.6% and 103% and 99.6% | [12] 74.2% and 94.4% and 80.2% | [13] 83.5% and 117% and 96% | [14] 103% and 100% and 107% | [15] 137% and 99.4% and 83.7% | [1] 98.8% and 114% and 78.2% | [16] 48.8% and 99.2% and 96% | [17] 60.2% and 110% and 97.8% | [18] 40.1% and 105% and 57.7% | [19] 84% and 97.1% | [20] 81.9% and 101% and 105%
